Test [1] can be described thus: NCI Yeast Anticancer Drug Screen. Data for the rad50 strain (AID 155).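 Further: 0% = growth of vehicle-only cultures of the same strain.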 The conditions noted are these: S. cerevisiae rad50 strain growth inhibition; at 50.0 µM; stronger effect = higher value. The procedure, abridged: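 Inhibition values express reduced yeast growth in compound-treated cultures relative to vehicle-treated controls.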
A short description of test [2]: NCI Yeast Anticancer Drug Screen. Data for the mec2-1 strain (AID 157). Conditions: S. cerevisiae mec2-1 strain, at 50.0 µM, stronger effect = higher value. Put shortly: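 Readout is yeast growth inhibition, normalised to vehicle-treated controls, in the mec2-1 strain exposed to compound.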
A short description of test [3]: NCI Yeast Anticancer Drug Screen. Data for the sgs1 mgt1 strain (AID 161).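 Further: 0% = growth of cultures given vehicle only.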 The conditions noted are these: S. cerevisiae sgs1 mgt1 strain, at 50.0 µM, stronger effect = higher value. The procedure, abridged:
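This yeast growth screen uses a strain with defined DNA-repair lesions; compound-treated growth is compared with vehicle-treated growth.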

A short description of test [4]: NCI Yeast Anticancer Drug Screen. Data for the cln2 rad14 strain (AID 165).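 Further: 0% = growth equal to vehicle treated cultures.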 Conditions: S. cerevisiae cln2 rad14 strain, at 50.0 µM, stronger effect = higher value. The procedure, abridged:
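Relative to vehicle controls, growth inhibition of compound-treated cln2 rad14 yeast was recorded.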

The nature of test [5]: NCI Yeast Anticancer Drug Screen. Data for the bub3 strain (AID 167). The conditions noted are these: S. cerevisiae bub3 mutant strain, at 50.0 µM, stronger effect = higher value. Put shortly: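 Steps: expose the mutant yeast strain to compound; grow alongside vehicle-treated cultures; measure growth; express inhibition against the vehicle cultures.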
Test [6] is described as follows: NCI Yeast Anticancer Drug Screen. Data for the mlh1 rad18 strain (AID 175). Conditions: S. cerevisiae mlh1 rad18 strain growth inhibition; at 50.0 µM; stronger effect = higher value. Put shortly:
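Test agents were incubated with a yeast strain of defined genotype (DNA damage repair defect). Inhibition of growth was derived by comparison with vehicle-exposed cultures.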

This is part of a sample that, as a whole, favours compounds with a hit. Of some 79,000 tested, about 15% had one in any assay. Values without a mark were called inactive. Active and inactive are the calls of the source. No stated cut-off is given here; in the data, active means growth inhibition above about 70%; inactive means the rest.

The text below walks through data of PubChem BioAssay (NCI).

`CN1CCC=C(C(C)(C)O)C1`: the growth inhibition in test [1] was -3.55%; in test [2], -4.45%; in test [3] it was -15.7%; in test [4], 11.3%; in test [5], -0.6%; in test [6], 2.35%.
On to `COC(c1ccccc1)c1ccccc1`, for which the growth inhibition in test [1] is -21.1%; in test [2], 4.9%; in test [3] it was 29.5%; in test [4], -16.4%; in test [5], 1.75%; in test [6] it was -8%.
For `CC(=O)c1c(O)ccc2c1CC(CC=O)O2` (stereo unspecified), the growth inhibition in test [1] was 18.6%; in test [2], -1.05%; in test [3], -20.9%; in test [4], 0.75%; in test [5], 9.05%; in test [6], -21.4%.
In the case of `O=S1(=O)C=C(Br)CO1`, the growth inhibition in test [1] was -4.65%; in test [2], 1.75%; in test [3], -2.5%; in test [4] it was -17.4%; in test [5] it was -20.6%; in test [6] it was -15.7%.
With `CCOCC(C)(CO)CC(C)CO` (stereo unspecified), the growth inhibition in test [1] was -10.2%; in test [2], 1.35%; in test [3], -5.6%; in test [4], -6.6%; in test [5] it was -4.55%; in test [6] it was 4%.
`COc1cccc(C=NC23CC4CC(CC(C4)C2)C3)c1`: the growth inhibition in test [1] was -22.2%; in test [2], -3.15%; in test [3] it was 3.65%; in test [4] it was -0.9%; in test [5], 6.85%; in test [6], -6.8%.
Consider `C=C(C)[C@@H]1CC[C@]2(C)CC[C@]3(C)[C@H](CC[C@@H]4[C@@]5(C)CC[C@H](O)C(C)(C)[C@@H]5CC[C@]43C)[C@@H]12`, for which the growth inhibition is -2.75% in test [1]; -4.95% in test [2]; -11.3% in test [3]; -10.4% in test [4]; -6.05% in test [5]; -11.3% in test [6].
`COC(=O)C(=O)c1c(C(=O)OC)nc2nnc(N)n2c1-c1ccc(O)c(OC)c1`: the growth inhibition was 0.5% in test [1]; -11.9% in test [2]; -2.65% in test [3]; -31.8% in test [4]; 16.5% in test [5]; -9.9% in test [6].
`NNCCc1n[nH]c(=O)n1N`: the growth inhibition in test [1] was -3.5%; in test [2], -18.4%; in test [3] it was 9.55%; in test [4], 2.55%; in test [5], 5.1%; in test [6] it was -8.15%.
For `C/C(=C\C(=O)c1cccc([N+](=O)[O-])c1)c1cccc([N+](=O)[O-])c1`, the growth inhibition in test [1] is 1.35%; in test [2], 15.3%; in test [3], 0.7%; in test [4], -21.6%; in test [5], 2.6%; in test [6] it was 29.6%.
As to `O=C(CCc1cc(-c2ccc(F)cc2)n[nH]1)N(Cc1ccccc1)Cc1ccccc1`, the growth inhibition was -20.1% in test [1]; 11.2% in test [2]; -27.8% in test [3]; 2.25% in test [4]; -20.2% in test [5]; -9% in test [6].
Take `O=C(O)C(CSC(c1ccccc1)(c1ccccc1)c1ccccc1)Nc1ccccc1[N+](=O)[O-]` (stereo unspecified): the growth inhibition in test [1] was 99% (active); in test [2], 99.2% (active); in test [3], 99.4% (active); in test [4], 98% (active); in test [5], 98.3% (active); in test [6], 99.2% (active).
Turning to `O=C(O)CCNc1ccccc1C(=O)O`, the growth inhibition in test [1] is -8.4%; in test [2], -15.2%; in test [3] it was -13.9%; in test [4], -9.6%; in test [5], -40.8%; in test [6] it was -0.25%.
Regarding `N#CCC(=O)c1ccc(N)cc1`, the growth inhibition in test [1] was 16.1%; in test [2], -19.6%; in test [3], 2.2%; in test [4] it was 13.9%; in test [5] it was -11%; in test [6] it was 13.4%.
As to `Cc1cc(CC(O)(c2ccccc2)c2ccccc2)nc2[nH]c(=O)ccc12`, the growth inhibition in test [1] was 0.7%; in test [2], -6.7%; in test [3] it was -1.05%; in test [4] it was 44.9%; in test [5] it was 6.95%; in test [6] it was -1.35%.
Take `COc1ccc(O)c(C(=O)O)c1`: the growth inhibition in test [1] is -20.2%; in test [2], -12.3%; in test [3], -7.55%; in test [4], 12.6%; in test [5] it was -3.35%; in test [6], 2.15%.
As to `NNC(=O)COCC(=O)NN`, the growth inhibition is -17.5% in test [1]; -27.2% in test [2]; -24.5% in test [3]; -9.1% in test [4]; -15.2% in test [5]; -25.1% in test [6].
Take `Nc1ccc(Cc2ccc(N)c(Br)c2)cc1Br`: the growth inhibition in test [1] is -0.75%; in test [2], 13.9%; in test [3], 25.1%; in test [4] it was -19.3%; in test [5], -14.8%; in test [6] it was 32.4%.
`CC1(O)c2ccccc2-c2nc3ccccc3nc21` (stereo unspecified): the growth inhibition is 15.1% in test [1]; 14.4% in test [2]; -16.4% in test [3]; -11.8% in test [4]; -0.35% in test [5]; -15.4% in test [6].
Turning to `CNc1ccc(C)cc1S(=O)(=O)c1ccccc1[N+](=O)[O-]`, the growth inhibition in test [1] was 65.5%; in test [2], 42.5%; in test [3] it was 58.1%; in test [4] it was 29.2%; in test [5], 47.1%; in test [6], 16.1%.
Take `Cc1ncc(CO)c(/C=N/NC(N)=S)c1O`: the growth inhibition in test [1] was 3.3%; in test [2] it was -13.9%; in test [3] it was 3.7%; in test [4], -34.9%; in test [5], 0.05%; in test [6], 13.6%.
